In PubChem BioAssay (NCI):
Compounds without any hit were thinned out: in the full panel of roughly 83,000, 20% have a hit.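 Step 1: grow cells in 96-well plates. Step 2: add test compound at a single concentration. Step 3: incubate 48 h. Step 4: record percent growth.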 Active and inactive are the calls of the source. The calls were made as follows: active = growth percent below 10; inactive = the rest.

Each molecule was assayed on HL-60(TB) leukemia (assay: NCI-60 one-dose screen, 48 h (100 = growth as untreated, 0 = no growth, -100 = all killed)). Settings: 10 µM unless noted.

Structure (SMILES) | growth
CCNC(=O)Oc1ccc(/C(=C(\C)c2ccccc2)c2ccc(OCCN3CCCCC3)cc2)cc1 | 45.5% (inactive)
NC(N)=NC(N)=Nc1ccccc1-c1ccccc1 | 108% (inactive)
C=C(C)[C@@H]1CC[C@]2(C(=O)O)CC[C@]3(C)[C@H](CC[C@@H]4[C@@]5(C)CCC(N)C(C)(C)[C@@H]5CC[C@]43C)[C@@H]12 (stereo partly drawn) | -45.5% (active)
CC1SC(c2ccc(Cl)cc2)N(CCc2cccs2)C1=O (stereo not drawn) | -3.88% (active)
CCN1CCN(C(=O)[C@]23CC[C@@H](C)[C@H](C)[C@@H]2C2=CC[C@@H]4[C@@]5(C)CCC(=O)C(C)(C)[C@@H]5CC[C@@]4(C)[C@]2(C)CC3)CC1 | -44.6% (active)
COc1ccc(C#Cc2ccc(=O)oc2-c2cc(OC)c(OC)c(OC)c2)cc1O | 23.5% (inactive)
CN1C(=O)N(C)C2C1NN=c1s/c(=C\c3ccc(F)cc3)c(=O)n12 (stereo not drawn) | -22.4% (active)
Nc1nc(Nc2ccccc2)c(C=Nc2ccccc2)c(=O)[nH]1 | 98.9% (inactive)
COc1cc(C(=O)N2CCN(c3ccccc3OC)CC2)c(NC(=O)c2cnccn2)cc1OCc1ccccc1 | 47.5% (inactive)
CC1(C)OC2C(COC(c3ccccc3)(c3ccccc3)c3ccccc3)OC(c3c[nH]c4c(N)ncnc34)C2O1 (stereo not drawn) | -34.4% (active)
CC(=O)Nc1ccc(C(=O)/C=C/c2ccccc2)cc1 | 53.9% (inactive)
c1csc(-c2[nH]nc3c2CCc2ccccc2-3)c1 | 132% (inactive)
CCN1CCN(c2cc(C)c3cc(NC(=O)c4ccc(OC)c(OC)c4)ccc3n2)CC1 | 1.42% (active)
